This is part of a sample that, as a whole, favours compounds with a hit. Of some 79,000 tested, about 15% had one in any assay. The source made the active and inactive calls. No stated cut-off is given here; in the data, active means growth inhibition above about 70%; inactive means the rest.
Key:
[1] = NCI Yeast Anticancer Drug Screen. Data for the rad52 strain (AID 147);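 further: 0% = growth of vehicle-treated control cultures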; details: S. cerevisiae rad52 mutant growth inhibition, active compounds read high
Method in brief: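 Read-out: growth inhibition versus vehicle-treated controls. Cells were a DNA repair-deficient yeast strain treated with compounds.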

[2] = NCI Yeast Anticancer Drug Screen. Data for the wt1 strain (AID 149);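 further: 0% = growth of vehicle-treated wt1 cultures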; details: S. cerevisiae wt1 strain (SPY 50644) growth inhibition, active compounds read high
Method in brief: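 Measured: growth of wt1 yeast under compound versus vehicle treatment, reported as inhibition.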

[3] = NCI Yeast Anticancer Drug Screen. Data for the mgt1 strain (AID 153); details: S. cerevisiae mgt1 mutant growth inhibition, active compounds read high
Method in brief: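 mgt1 yeast grown with test compound; read-out is growth inhibition versus vehicle-treated cultures.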

[4] = NCI Yeast Anticancer Drug Screen. Data for the rad50 strain (AID 155);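 further: 0% = growth of vehicle-only cultures of the same strain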; details: S. cerevisiae rad50 strain growth inhibition, active compounds read high
Method in brief: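 Growth of the mutant yeast was measured after compound exposure and referenced to vehicle-treated cultures.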

[5] = NCI Yeast Anticancer Drug Screen. Data for the mec2-1 strain (AID 157); details: S. cerevisiae mec2-1 strain, active compounds read high
Method in brief: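 Yeast mec2-1 mutant treated with compound. Readout: growth inhibition vs vehicle controls.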

[6] = NCI Yeast Anticancer Drug Screen. Data for the rad14 strain (AID 159);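 further: 0% = growth of vehicle-treated control cultures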; details: S. cerevisiae rad14 strain growth inhibition, active compounds read high
Method in brief: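 Here, inhibition of yeast growth was measured after compound exposure, using a strain with a genetic defect in DNA damage repair and vehicle-treated cultures as the reference.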

[7] = NCI Yeast Anticancer Drug Screen. Data for the sgs1 mgt1 strain (AID 161);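 further: 0% = growth of cultures given vehicle only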; details: S. cerevisiae sgs1 mgt1 strain, active compounds read high
Method in brief: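 Read-out: growth inhibition vs vehicle controls. Cells: mutant yeast strain deficient in DNA damage repair.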

[8] = NCI Yeast Anticancer Drug Screen. Data for the CLN2oe strain (AID 163);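 further: 0% = growth of vehicle-only control cultures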; details: S. cerevisiae CLN2oe strain, active compounds read high
Method in brief: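 Read-out: yeast growth inhibition, expressed relative to vehicle-only controls. The strain bears an engineered cell-cycle alteration.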

[9] = NCI Yeast Anticancer Drug Screen. Data for the cln2 rad14 strain (AID 165);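 further: 0% = growth equal to vehicle treated cultures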; details: S. cerevisiae cln2 rad14 strain, active compounds read high
Method in brief: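 cln2 rad14 yeast strain; compound exposure; growth inhibition read vs vehicle controls.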

[10] = NCI Yeast Anticancer Drug Screen. Data for the bub3 strain (AID 167); details: S. cerevisiae bub3 mutant strain, active compounds read high
Method in brief: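 Whole-cell yeast assay. The mutant strain was incubated with compounds, and growth inhibition was determined by comparison with vehicle-treated cells.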

[11] = NCI Yeast Anticancer Drug Screen. Data for the wt2 strain (AID 169);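 further: 0% = growth of vehicle-treated yeast cultures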; details: S. cerevisiae wt2 strain growth inhibition, active compounds read high
Method in brief: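 Read-out: growth inhibition versus vehicle-treated control cultures after compound exposure of the yeast strain.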

[12] = NCI Yeast Anticancer Drug Screen. Data for the mlh1 strain (AID 171);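 further: 0% = growth of vehicle-treated control cultures of the same strain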; details: S. cerevisiae mlh1 strain growth inhibition, active compounds read high
Method in brief: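 Read-out: growth inhibition versus vehicle controls. Strain: engineered yeast with a defined DNA repair or cell cycle defect, compound-treated.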

[13] = NCI Yeast Anticancer Drug Screen. Data for the sgs1 strain (AID 173);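 further: 0% = growth of vehicle-only control cultures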; details: S. cerevisiae sgs1 mutant, active compounds read high
Method in brief: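 Read-out: yeast growth inhibition relative to vehicle controls, following compound exposure of a strain with a defined DNA repair/cell cycle alteration.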

[14] = NCI Yeast Anticancer Drug Screen. Data for the mlh1 rad18 strain (AID 175); details: S. cerevisiae mlh1 rad18 strain growth inhibition, active compounds read high
Method in brief: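 Yeast w/ defined DNA-repair lesions; compound exposure; growth vs vehicle controls → % inhibition.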

[15] = NCI Yeast Anticancer Drug Screen. Data for the rad18 strain (AID 177); details: S. cerevisiae rad18 mutant growth inhibition, active compounds read high
Method in brief: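 Readout: growth inhibition vs vehicle controls. Cells: genetically altered yeast strain, DNA repair defect.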

[16] = at 5.0 µM (retest, dose inferred, filed as 0.5)
[17] = at 50.0 µM (retest, dose inferred, filed as 5.0)

Measured: growth inhibition

NNc1c(F)c(F)cc(F)c1F
inactive: [1]; at 1.2 µM -11% | [1]; at 3.7 µM -19% | [1]; at 11.0 µM -21% | [1]; at 33.0 µM -11% | [1]; at 100.0 µM 21% | [2]; at 1.2 µM -28% | [2]; at 3.7 µM -27% | [2]; at 11.0 µM -20% | [2]; at 33.0 µM -26% | [2]; at 100.0 µM -14% | [3]; at 1.2 µM -17% | [3]; at 3.7 µM -23% | [3]; at 11.0 µM -17% | [3]; at 33.0 µM -6% | [3]; at 100.0 µM 7% | [4]; at 1.2 µM -15% | [4]; at 3.7 µM -22% | [4]; [16] -16% | [4]; at 11.0 µM -18% | [4]; at 33.0 µM -15% | [4]; [17] 8% | [4]; at 50.0 µM 24.8% | [4]; at 100.0 µM 25% | [5]; at 1.2 µM -37% | [5]; at 3.7 µM -35% | [5]; [16] -11% | [5]; at 11.0 µM -38% | [5]; at 33.0 µM -20% | [5]; [17] 6% | [5]; at 50.0 µM 33.1% | [5]; at 100.0 µM 35% | [6]; at 1.2 µM -25% | [6]; at 3.7 µM -25% | [6]; at 11.0 µM -27% | [6]; at 33.0 µM -21% | [6]; at 100.0 µM -4% | [7]; [16] 0% | [7]; [17] 23% | [7]; at 50.0 µM 67.9% | [8]; at 1.2 µM 0% | [8]; at 3.7 µM -4% | [8]; at 11.0 µM 3% | [8]; at 33.0 µM 18% | [8]; at 100.0 µM 26% | [9]; [16] 21% | [9]; [17] 42% | [9]; at 50.0 µM 46.9% | [10]; at 1.2 µM -11% | [10]; at 3.7 µM -18% | [10]; [16] 27% | [10]; at 11.0 µM -3% | [10]; at 33.0 µM 10% | [10]; at 100.0 µM 47% | [11]; at 1.2 µM -27% | [11]; at 3.7 µM -24% | [11]; at 11.0 µM -22% | [11]; at 33.0 µM -20% | [11]; at 100.0 µM -13% | [12]; at 1.2 µM -12% | [12]; at 3.7 µM -7% | [12]; at 11.0 µM -6% | [12]; at 33.0 µM 5% | [12]; at 100.0 µM 42% | [13]; at 1.2 µM -3% | [13]; at 3.7 µM 8% | [13]; at 11.0 µM 18% | [13]; at 33.0 µM 32% | [13]; at 100.0 µM 66% | [14]; [16] 7% | [14]; [17] 36% | [14]; at 50.0 µM 25% | [15]; at 1.2 µM -9% | [15]; at 3.7 µM -20% | [15]; at 11.0 µM -17% | [15]; at 33.0 µM -20% | [15]; at 100.0 µM 6%
active: [10]; [17] 70% | [10]; at 50.0 µM 84.6%
